Measured values from PubChem BioAssay (Tox21).
Results filed as inconclusive are left out. A call without a number means that no potency is given here. Active and inactive are the calls of the source. Calls follow the shape of the dose curve; as a rule, active = well fitted cell-killing curve with a large enough effect in the repeat runs; inconclusive = weak or mixed curves, or effect the other way; inactive = flat fitted curve, though single readings scatter.

Assay: Human pregnane X receptor (PXR) small molecule agonists, qHTS cell viability counter screen (AID 1346977); also: nearly all actives have a fitted effect of over 50% in size
Settings: PXR-Luc HepG2 viability, CellTiter-Fluor, 24 h; series mostly up to 92.4 µM
Summary of the method: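 PXR-Luc HepG2 cells (2,000/well, 5% charcoal-stripped FBS) preincubated 5 hr, then exposed to compounds 24 hr at 37 C. Viability read in the same wells by CellTiter-Fluor fluorescence, reagent added at 23 hr, 1 hr incubation.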
Potency is read from the fitted curve at half-maximal effect.

Compound	Potency
CN(C)CCN(Cc1ccsc1)c1ccccn1	inactive
CCCCCCCCCOS(=O)(=O)O	inactive
O=C(O)c1ccco1	inactive
CCCCO	inactive
CN1Cc2cc(C(=O)N3CCC(C4CCNCC4)CC3)ccc2NC(CC(=O)O)C1=O (stereo not given)	inactive
COc1cc(Cl)c(OC)cc1N	inactive
O=C(NCCO[N+](=O)[O-])c1cccnc1	inactive
O=C(O)C1(C(=O)O)CCC1.[NH2-].[NH2-].[Pt+2]	inactive
CC(COCCO)OCCO (stereo not given)	inactive
CCCCCCCCCCCC(=O)OC[C@@H](O)[C@H]1OC[C@H](OCCO)[C@H]1OCCO	inactive
O=S(=O)(Oc1ccc(Cl)cc1)c1ccccc1	inactive
CCOC(=O)Cc1cccc2ccccc12	inactive
CCCCc1ncc(/C=C(\Cc2cccs2)C(=O)O)n1Cc1ccc(C(=O)O)cc1	inactive
CCOc1ccc(N=Nc2ccc(/C=C/c3ccc(N=Nc4ccc(OCC)cc4)cc3S(=O)(=O)O)c(S(=O)(=O)O)c2)cc1	47.8 µM (active)
OCCNCc1ccccc1	inactive
Cc1ccccc1S(=O)(=O)O	inactive
COCC(C)OC(C)=O (stereo not given)	inactive
NS(=O)(=O)c1ccc(N2CCCCS2(=O)=O)cc1	inactive

Compound	Potency
Cc1nn(C)c(Oc2ccccc2)c1/C=N/OCc1ccc(C(=O)OC(C)(C)C)cc1	0.0863 µM (active)
O=P(O)(OCc1ccccc1)OCc1ccccc1	inactive
CCNc1cc(O)ccc1C	inactive
Nc1ccc([N+](=O)[O-])c(C(F)(F)F)c1	inactive
C=C1[C@H]2CC[C@@H]3[C@H]2C(C)(C)CCC[C@]13C	inactive
C1CCCNCCC1	inactive
Cc1ccc(C(C)OC(=O)C2(C)CCC(C(=O)O)C2(C)C)cc1 (stereo not given)	inactive
O=CC1CC=CCC1 (stereo not given)	inactive
O=[N+]([O-])c1cccc(S(=O)(=O)O)c1	inactive
Cc1ccc(N=Nc2c(O)c(C(=O)O)cc3ccccc23)c(S(=O)(=O)O)c1	23.6 µM (active)
CC(C)(O)c1ccc(CNC(=O)c2cccnc2Oc2ccc(F)cc2)cc1	inactive
CN(Cc1ccc(C(C)(C)C)cc1)Cc1cccc2ccccc12	inactive
Nc1ccccc1S(=O)(=O)c1ccccc1	inactive
OCCN1CCN(CCCN2c3ccccc3C=Cc3ccccc32)CC1	23.7 µM (active)
O=C(OCCCCCCOC(=O)c1ccccc1)c1ccccc1	inactive
Nc1ccc(N)c2c1C(=O)c1ccccc1C2=O	9.69 µM (active)
NCCCN1CCOCC1	inactive
